Experimental data reported in PubChem BioAssay.
A number with no mark means an inactive call. Active and inactive are the calls of the source.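 How the source made its calls: active means compounds that lower survival of DLD-1 colon cancer cells in the luminescence readout, no cutoff given; inactive means the rest.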

assay: decreased DLD-1 cellular survival, CellTiter-Glo luminescent readout, NPC compound collection, primary HTS (AID 1117346); conditions: DLD-1 viability, CellTiter-Glo luminescence; at 20 µM (top of the series)

Compound	viability decrease (inhibition)
CNNCc1ccc(C(=O)NC(C)C)cc1	-10.5%
Nc1nc2c(ncn2CCC(CO)CO)c(=O)[nH]1	-0.57%
O=C1CC2(CCCC2)CC(=O)N1CCNCC1COc2ccccc2O1 (stereo not drawn)	-5.7%
Cn1nnc2c(C(N)=O)ncn2c1=O	-1.4%
O=C1[C@H]2CCCC[C@H]2C(=O)N1CCCCN1CCN(c2nsc3ccccc23)CC1	99.8% (active)
O=C(O)CCNC(=O)c1ccc(N=Nc2ccc(O)c(C(=O)O)c2)cc1	6.7%
CC(Oc1c(Cl)cccc1Cl)C1=NCCN1 (stereo not drawn)	61.6% (active)
CN1CCN(C2=Nc3cc(F)ccc3Cc3ccccc32)CC1	-2.4%
COC(=O)C1=C(C)NC(C)=C(C(=O)OC(C)C)C1c1cccc2nonc12 (stereo not drawn)	11.2%
CCOc1cc(N)c(Cl)cc1C(=O)NCC1CN(Cc2ccc(F)cc2)CCO1 (stereo not drawn)	24%
O=c1c(-c2ccccc2)c1-c1ccccc1	64.3% (active)
O=C1Nc2ccc(Cl)cc2[C@@](C#CC2CC2)(C(F)(F)F)O1	49.4%
Nc1nc(N)nc(-c2cc(Cl)ccc2Cl)n1	-18.2%
OCCOCCN1CCN(C2=Nc3ccccc3Sc3ccccc32)CC1	7.8%
CC(=O)Nc1ccc(CC(=O)O)cc1	-2.4%
O=c1[nH]cnc2c1ncn2[C@H]1CC[C@@H](CO)O1	-6.1%
COC(=O)C1=C(C)NC(C)=C(C(=O)O[C@@H]2CCCN(Cc3ccccc3)C2)[C@@H]1c1cccc([N+](=O)[O-])c1	101% (active)
Cc1c(O)cccc1C(=O)N[C@@H](CSc1ccccc1)[C@H](O)CN1C[C@H]2CCCC[C@H]2C[C@H]1C(=O)NC(C)(C)C	100% (active)
CCc1nn(CCCN2CCN(c3cccc(Cl)c3)CC2)c(=O)n1CCOc1ccccc1	81.3% (active)

Compound	viability decrease (inhibition)
Nc1[nH]c(=O)ncc1F	-0.9%
O=C1CCc2ccc(OCCCCN3CCN(c4cccc(Cl)c4Cl)CC3)cc2N1	89.5% (active)
COc1cc(C(=O)NC2CCCNC2)cc(OC)c1OC (stereo not drawn)	15.8%
COc1ccc(C(=O)NCc2ccc(OCCN(C)C)cc2)cc1OC	-7.9%
COCc1c(C(C)C)nc(C(C)C)c(/C=C/[C@@H](O)C[C@@H](O)CC(=O)O)c1-c1ccc(F)cc1	98.6% (active)
CC(C)(C)C(O)/C=C/c1ccc2c(c1)OCO2 (stereo not drawn)	-1.3%
Cc1ccnc2c1NC(=O)c1cccnc1N2C1CC1	13.6%
CCOc1cc(CC(=O)N[C@@H](CC(C)C)c2ccccc2N2CCCCC2)ccc1C(=O)O	33.3%
Nc1c2c(nc3c1CCC3)CCCC2	-5.95%
CCOC(=O)OC(C)OC1=C(C(=O)Nc2ccccn2)N(C)S(=O)(=O)c2ccccc21 (stereo not drawn)	-0.2%
CN1CCN(c2c(F)cc3c(=O)c(C(=O)O)cn4c3c2SCC4)CC1	0.6%
Cc1nc2n(c(=O)c1CCN1CCC(c3noc4cc(F)ccc34)CC1)CCCC2	10.7%
O=C(O)/C=C/c1ccc(Cn2ccnc2)cc1	9%
O=C(NCCO[N+](=O)[O-])c1cccnc1	-3.2%
Cc1nc2ccc(CN(C)c3ccc(C(=O)N[C@@H](CCC(=O)O)C(=O)O)s3)cc2c(=O)[nH]1	56.2% (active)
CCCN1CCCC[C@H]1C(=O)Nc1c(C)cccc1C	6.9%
COc1cc2c(cc1OC)C(=O)C(CC1CCN(Cc3ccccc3)CC1)C2 (stereo not drawn)	38.5%
N#Cc1ccc(C(c2ccc(C#N)cc2)n2cncn2)cc1	-3.3%
Cc1[nH]cnc1CN1CCc2c(c3ccccc3n2C)C1=O	23.8%
